We go through 27 molecules from PubChem BioAssay (NCI).

Structures are written as SMILES. Compounds without any hit were thinned out: in the full panel of roughly 83,000, 20% have a hit.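 For each line, cells grew in 96-well plates with the test compound present at a single concentration for 48 hours.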 A number with no mark means an inactive call. Active and inactive are the calls of the source. How the source made its calls: active means growth percent below 10; inactive means the rest.

In this test the test system is HL-60(TB) leukemia. Description: NCI-60 one-dose screen, 48 h (100 = growth as untreated, 0 = no growth, -100 = all killed). The note with it: 10 µM unless noted.
`O=C(O)c1ccc(-c2nn(-c3ccc(C(=O)O)cc3)cc2CNc2ccc(Br)cc2)cc1`: the growth was 107%. The value for `Cc1cn(C2CC(N=[N+]=[N-])C(COP(=O)(O)OP(=O)(O)OP(=O)(O)O)O2)c(=O)[nH]c1=O` (configuration not stated) was -96.5% (active); that for `CCCCNC1=C(OCC)C(=O)c2ccccc2C1=O` was 101%; that for `Nc1c(-c2nc3ccc(Br)cc3c(=O)[nH]2)nnn1-c1ccccc1` was 103%. Take `CC1(C)NCCC[C@]2(C)[C@H]3C=CC4=C5C[C@](C)(CO)CC[C@]5(C)CC[C@@]4(C)[C@]3(C)CC[C@@H]12`: the growth is -52.8% [100 µM] (active). Next, `Cc1cccc(NC(=O)Nc2ccc(-c3ccc4c(c3)NC(=O)/C4=C\c3ccc[nH]3)cc2)c1`: 75.1%; `O=C(Nc1cccc(C(=O)N2CCc3ccc(Cl)cc32)c1)c1ccco1`: 1.39% (active). The value for `O=C(NNC(=S)Nc1ccccc1)c1ccncc1` was 117%. Turning to `CCO/C=N/C1=C(C#N)C(c2ccc(OC)cc2)c2c(c3ccccc3n(C)c2=O)O1` (configuration not stated), the growth is 102%. For `CC(C)(C)OC(=O)NCCc1ccc(N)cc1`, the growth was 89.4%.

Consider `COc1cc2nc(Nc3cccc(Cl)c3)nc(N)c2cc1OC`, for which the growth is 87.1%.

On to `COc1ccc(/C=C2\COc3ccc(O)cc3C2=O)c(OC)c1`, for which the growth was 11.2%.

Consider `Fc1cc(-c2nnc3sc(-c4ccc(Cl)cc4)nn23)c(Cl)cc1Cl`, for which the growth is 26.9%. Next, `CCN(CC)CC#CCOC(=O)[C@]1(C)CCC[C@]2(C)c3ccc(C(C)C)cc3CC[C@@H]12`: 63.6%; `CN=C1C=C/C(=N/N=c2/ccn(O)cc2C)C=C1C`: 75.6%.

As for `Cc1cc2c(-c3nc4ccccn4c3Nc3cccc4ccccc34)c(O)c(O)cc2c(O)c1-c1c(C)cc2c(-c3nc4ccccn4c3Nc3cccc4ccccc34)c(O)c(O)cc2c1O`, the growth was 28.6%. Next, `COc1ccc(N2CCN(CC(=O)N3CCN(c4nnc(-c5ccc(Cl)cc5)c(-c5ccc(Cl)cc5)n4)CC3)CC2)cc1`: -19.9% (active); `COc1ccc(-c2cc(C(=O)Nc3ccc(Br)cc3)nc3[nH]c(=O)sc23)cc1`: 25.5%. Next, `CCOC(=O)c1ccc2c(c1)[n+](=O)c(C(=O)C1CCCS1)c(C(F)(F)F)n2[O-]` (configuration not stated): -69% (active); `CN(CCC#N)c1ccc(/C=C2\NC(=O)NC2=O)cc1`: 92.2%; `O=C(COc1ccc(/C=C2\Oc3ccc4ccccc4c3C2=O)cc1)c1ccc(Cl)cc1`: 86.5%. For `O=C1NC(=O)C(c2ccc(Cl)cc2Cl)N1` (configuration not stated), the growth is 107%. Take `O=c1c2ccccc2sc2c(N3CCCC3)nc3ccccc3c12`: the growth was 99.1%. Consider `CC1=NNC(=O)C1CCC(=O)N/N=C(\C)c1ccc2ccccc2c1` (configuration not stated), for which the growth was 86.4%.

Take `O=C(CSc1nc2c(n1Nc1ccccc1)-c1ccccc1SC2)Nc1nc(-c2ccc(Cl)cc2)cs1`: the growth was 104%. The value for `CC(C)CSc1oc(-c2ccccc2)nc1S(=O)(=O)c1ccccc1` was 82%; that for `S=C(c1ccc2c(c1)OCO2)N1CCN(c2ccccc2Cl)CC1` was 87.6%.
